LDHA block = qHTS assay for inhibitors of human lactate dehydrogenase. purified LDHA, NADH/diaphorase-resazurin fluorescence; stronger effect = lower value. L-lactate dehydrogenase A chain (Homo sapiens), P00338. hit rate 0.15% among 480,000. activity change, % (values are at about 110 or 230 µM); in the data active = activity change below about -30%; inconclusive = mostly about -25% to -30%;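 note: plate controls were DMSO wells for no effect and wells without enzyme for full effect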
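Remaining NADH was detected by diaphorase (0.133 mg/mL) converting 37 µM resazurin to fluorescent resorufin, read at 0 and 20 minutes. The preceding 5-minute room-temperature reaction used 2 nM LDHA, 0.2 mM sodium pyruvate and 0.06 mM NADH at pH 7.4.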
IL-1B inflam inh = qHTS for Inhibitors of Inflammasome Signaling: IL-1-beta AlphaLISA Primary Screen; THP-1 LPS/ATP IL-1B secretion, AlphaLISA, 16 h; stronger effect = lower value; activity change, % at 57.5 µM; hit rate 4.7% among 360,000; AID 743279, 2014; in the data active = activity change below about -50%; inconclusive = mostly about -30% to -49%
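THP-1 cells pretreated 1 hr with compounds (up to 57.5 uM final), then stimulated with LPS (250 ng/mL final) plus ATP (1.25 mM final); secreted IL-1B measured by AlphaLISA after 16 hr, decreased signal indicating inhibition.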
TDP1 cell noCPT = qHTS for Inhibitors of human tyrosyl-DNA phosphodiesterase 1 (TDP1): qHTS in cells in absence of CPT; AID 686978, 2013; hit rate 15% among 420,000; Potency, µM (highest dose often 46.2 µM), without a hit: at the highest dose activity change, negative = growth inhibition, hits mostly inhibitors; DT40 Tdp1-/- hTDP1 cells, no CPT, ATP luminescence, 48 h; note: potency is the fitted concentration of half-maximal effect; nearly all actives have a fitted effect of over 55% in size
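Stably hTDP1-transfected Tdp1-null chicken DT40 cells were treated with library compounds minus camptothecin and grown for at least 48 hr at 37 °C, after which cellular ATP was quantified by luminescence.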
Gal4-VP16 FLuc = VP16 counterscreen qHTS for inhibitors of ROR gamma transcriptional activity; AID 2546, 2010; Drosophila S2 Gal4-VP16 UAS-luciferase, luminescence, 20 h; hit rate 3.5% among 310,000; Potency, µM (top dose mostly 53.6 µM), for the others: at the top dose activity, negative = inhibition, actives largely listed as inhibitors;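 note: Gal4-VP16 expression switched on by copper sulfate through the metallothionein promoter; potency is the fitted concentration of half-maximal effect; nearly all actives have a fitted effect of over 50% in size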
DT40 TDP1 CPT = qHTS for Inhibitors of human tyrosyl-DNA phosphodiesterase 1 (TDP1): qHTS in cells in presence of CPT; chicken DT40 Tdp1-/-;hTDP1 cells + 20 nM CPT, ATP luminescence, 48 h; Potency, µM (titrated, usually from 46.2 µM), inactives show at the top dose activity change, negative = growth inhibition, actives largely listed as inhibitors; hit rate 12% among 420,000; note: potency is the fitted concentration of half-maximal effect; nearly all actives have a fitted effect of over 55% in size
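Chicken DT40 Tdp1-/- cells stably complemented with human TDP1 were seeded at 400 cells/well in medium containing 20 nM camptothecin, exposed to pin-transferred compounds, and grown at 37 °C for at least 48 hr. Viability was read as ATP luminescence.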
RORgamma inh = qHTS for inhibitors of ROR gamma transcriptional activity; Potency, µM (titrated, usually from 53.6 µM), for the others: at the top dose activity change, negative = inhibition, most hits filed as inhibitors; hit rate 5.4% among 310,000; Drosophila S2 Gal4-RORgamma UAS-luciferase reporter, 20 h; AID 2551, 2010; note: potency is the fitted concentration of half-maximal effect; nearly all actives have a fitted effect of over 60% in size
Target sequence (P51450 whole entry, looked up, the tested form may be a part): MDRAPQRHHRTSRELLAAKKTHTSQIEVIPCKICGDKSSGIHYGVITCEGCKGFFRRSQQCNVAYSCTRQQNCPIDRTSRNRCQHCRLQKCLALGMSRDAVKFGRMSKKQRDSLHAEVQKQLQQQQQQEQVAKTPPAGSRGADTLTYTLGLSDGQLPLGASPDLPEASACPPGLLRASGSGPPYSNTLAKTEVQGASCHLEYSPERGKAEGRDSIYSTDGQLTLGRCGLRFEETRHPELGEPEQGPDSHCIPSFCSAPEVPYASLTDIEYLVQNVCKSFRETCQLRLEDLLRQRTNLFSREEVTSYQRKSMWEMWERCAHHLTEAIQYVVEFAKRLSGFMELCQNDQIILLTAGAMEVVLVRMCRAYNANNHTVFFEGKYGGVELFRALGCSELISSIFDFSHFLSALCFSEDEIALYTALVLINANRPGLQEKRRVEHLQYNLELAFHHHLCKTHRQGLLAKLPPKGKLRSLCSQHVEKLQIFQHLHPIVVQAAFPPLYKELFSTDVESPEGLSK
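Luciferase reporter read in Schneider cells carrying Gal4-RORγ (mouse) and UAS-Photinus luciferase; cells given compound 1 h before 700 uM copper sulfate induction, then incubated 20 h at ambient temperature.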
Starred values were filed as active, the others as inactive; ? = inconclusive; . = no result given; [ ] = another dose, or the depositor's remark. Compounds with a hit are over-represented: about 18% of the library has one in this group of screens. Unless noted, calls come from the whole dose curve; as a rule, active = well fitted curve in the direction sought with a large enough effect; inconclusive = small, poorly fitted or top-dose-only effect, or another doubt; inactive = no such curve, though single readings can be large; an effect the other way counts as inactive or inconclusive. Unless noted, % is set by controls: 0 for no effect and ±100 for the full control effect.

SMILES | LDHA block | IL-1B inflam inh | TDP1 cell noCPT | Gal4-VP16 FLuc | DT40 TDP1 CPT | RORgamma inh
CC(Nc1ccc(S(=O)(=O)N2CCN(C)CC2)cc1[N+](=O)[O-])c1ccccc1 (stereo unspecified) | -1.2 | -13.0 | 23.1µM* | . | 16.4µM* | .
Cc1ccc2nc(-c3ccc(NC(=O)CCS(=O)(=O)c4ccccc4)cc3)sc2c1 | -0.6 | -23.3 | 25.9µM* | 7.94µM* | ? | 1.12µM*
CN(C)c1ccc(C2CC(c3ccccc3)=CC(O)(c3ccccc3)C2C(=O)c2ccccc2)cc1 (stereo unspecified) | -24.7 | . | . | . | . | .
Cc1ccc(C(=O)NCCCNC(=O)c2cc3ccccc3[nH]2)cc1 | 2.7 | . | . | . | . | .
COCC(=O)N(C)c1nnc(-c2ccc([N+](=O)[O-])cc2)s1 | -4.7 | -57.5* | 1.8% | -1.4% | -29.0% | 15.3%
O=C(N/N=C/c1c(F)c(F)c(F)c(F)c1F)c1ccc(Cn2cc(Br)cn2)o1 | -7.6 | -97.8* | 14.6µM* | -16.4% | 16.4µM* | 21.8%
COCCCNC(=O)C[C@@H]1C[C@@]2(C(=O)OC)CCCCC=C2N(CCC2=CCCCC2)C1=O | -2.5 | 1.0 | 16.4µM* | . | ? | .
Cc1ccc(S(=O)(=O)N(C)C)cc1NC(=O)c1nn(Cc2ccccc2)c(=O)c2ccccc12 | 1.5 | . | . | . | . | .
CCC(C)[C@H]1CNCCN1CCC12CC3CC(CC(C3)C1)C2 (stereo partly specified) | -12.8 | -61.8* | 11.6µM* | . | 25.9µM* | .
Cc1cccc(OCCSc2nc3ccc(NC(=O)c4cccs4)cc3s2)c1 | 0.6 | . | 11.6µM* | . | 16.4µM* | .
COc1ccccc1NC(=O)N1CCN(c2ccc3nnc(-c4ccc(F)cc4)n3n2)CC1 | 6.0 | -52.4* | ? | ? | 18.4µM* | -12.2%
COc1ccc(-c2nc3cc(C)ccc3cc2CN(C(=O)c2ccc(C)s2)C2CC2)cc1OC | . | . | 20.6µM* | . | -11.9%[9.04 µM] | .
COc1ccc(OCC(=O)Nc2ccc3oc(-c4ccccc4C)nc3c2)cc1 | -11.8 | . | . | . | . | .
CCOc1ccccc1C(=O)Nc1ccccc1C(N)=O | -9.3 | -8.9 | -23.1% | -14.8% | -23.1% | ?
O=C1c2ccccc2C(Nc2ccc3c(c2)OCCO3)N1Cc1ccccc1 (stereo unspecified) | 0.6 | -2.7 | 16.4µM* | ? | 29.1µM* | 49.9%
O=C(Nc1nc2ccc(F)cc2s1)c1cc(=O)c2ccccc2o1 | -0.1 | . | . | . | . | .
O=[N+]([O-])c1ccccc1-c1cc(-c2ccccc2O)n[nH]1 | 6.5 | -74.1* | ? | ? | ? | ?
CCCCCCOC(=O)/C=C/c1c(C)[nH]c(=O)[nH]c1=O | -0.2 | 31.0 | 4.61µM* | -19.3% | ? | 31.0%
Cc1csc(=O)n1CC(=O)OCC(=O)Nc1ccc(C(N)=O)cc1 | 0.3 | 0.4 | 6.51µM* | . | -7.0% | .
CCN(CC(=O)Nc1ccc(NC(C)=O)cc1)C(=O)COc1ccc(C(=O)c2ccccc2)cc1 | -9.5 | -3.3 | -20.6% | -3.0% | 2.9% | 32.2%
COc1cc(C)ccc1OCCSc1nc(-c2cccc(C)c2)nc2cc(=O)[nH]n12 | -0.5 | . | 20.6µM* | . | 16.4µM* | .
CC(/C=C/c1ccccc1)=N/NC(=O)c1cc([N+](=O)[O-])cc([N+](=O)[O-])c1 | 1.0 | 0.0 | 5.17µM* | 0.178µM* | 5.17µM* | 0.178µM*
COC(=O)N1CCC[C@@]2(CCN(C(c3ccccc3)c3ccccc3)C2)C1 | . | . | ? | -6.9% | ? | 1.3%
COc1ccccc1OCCn1cc(/C=N/NC(=O)c2ccncc2)c2ccccc21 | -3.3 | -6.6 | 18.4µM* | ? | -28.0% | 6.31µM*
CCC(=O)Oc1ccc2c(=O)c(Oc3cc(C)cc(C)c3)coc2c1 | -2.2 | . | . | . | . | .
SMILES | LDHA block | IL-1B inflam inh | TDP1 cell noCPT | Gal4-VP16 FLuc | DT40 TDP1 CPT | RORgamma inh
O=S(=O)(Nc1ccc(-c2ccc(N3CCOCC3)nn2)cc1)c1ccc(C(F)(F)F)cc1 | 6.5 | . | . | . | . | .
CCOc1cc(CNc2ccc(O)cc2)ccc1OCc1ccc(Cl)cc1Cl | 37.5 | -106.3* | 14.6µM* | ? | 14.6µM* | 15.8µM*
COc1ccc(NC(=O)CSc2nnc(C3CCCCC3)n2N)cc1OC | -16.6 | 1.8 | -8.5% | -10.0% | -3.7% | 6.1%
O=[N+]([O-])c1cc(CN2CCN(c3ccccc3)CC2)c(O)c2ncccc12 | -1.7 | 89.2 | 4.11µM* | -86.8% | 2.06µM* | 0.112µM*
Cc1cc(Br)ccc1SCC(=O)OC/C(O)=C(\C#N)c1nc2ccccc2[nH]1 | -1.0 | 0.0 | 20.6µM* | ? | ? | 0.0%
N=C(N)SCc1ccc(Cl)c2ccccc12 | -14.5 | -101.1* | ? | . | ? | .
Cc1cc(C)c(S(=O)(=O)NCC(c2ccco2)S(=O)(=O)c2ccccc2)c(C)c1 (stereo unspecified) | 2.6 | . | ? | . | ? | .
Cc1nc(Nc2ccccc2O)c2oc3ccccc3c2n1 | -1.0 | 0.0 | -13.6% | -8.2% | 1.9% | -6.6%
C/C(=N\Nc1ccc([N+](=O)[O-])cc1)c1ccc(C#N)cc1 | -3.5 | -0.9 | -10.8% | 1.9% | 6.2% | 5.2%
CN(C)c1ccc(C(=O)OC(C(=O)c2ccccc2)c2ccccc2)cc1 (stereo unspecified) | -4.0 | . | . | . | . | .
Cc1ccc(-n2ncc3c(NC4CCCC4)ncnc32)cc1Cl | -1.5 | . | . | . | . | .
Cc1ccc(S(=O)(=O)Nc2ccccc2CNc2cccc(C)n2)cc1 | 1.1 | 10.1 | 16.4µM* | -6.7% | ? | 15.5%
COc1cc(OC)c(C2CC(=O)Nc3c(-c4ccccc4)nsc32)cc1OC (stereo unspecified) | 5.4 | . | . | . | . | .
CC(=O)c1sc(N/N=C\c2ccc(Br)cc2)nc1C | 0.6 | -3.5 | ? | ? | ? | ?
CN(C)S(=O)(=O)c1cccc(NC(=O)c2ccc(COc3ccccc3)cc2)c1 | -4.1 | -72.5* | 6.51µM* | 6.31µM* | 18.4µM* | -44.2%
Nc1nc(SCC(=O)NCc2ccccc2Cl)n[nH]1 | 0.8 | . | . | . | . | .
O=C(c1ccc(Cl)c(S(=O)(=O)N2CCCC2)c1)N1CCCCC1 | -0.4 | 4.8 | ? | 3.9% | -17.7% | -1.1%
CCCCN1C(=O)C(=O)N(CC(=O)Nc2ccc(OC(F)(F)F)cc2)C1=O | -10.4 | 33.2 | -19.2% | . | ? | .
Cc1ccc(NC(=O)COC(=O)C2(c3ccccc3F)CCCC2)c([N+](=O)[O-])c1 | 0.8 | . | . | . | . | .
CCc1cccc(C)c1NC(=O)c1cc2ccccc2o1 | -4.6 | . | 16.4µM* | . | 18.4µM* | .
Cc1nc2c(C(=O)NCc3ccccc3Cl)cnn2c(C)c1Cc1c(F)cccc1Cl | -0.3 | . | 8.2µM* | . | 8.2µM* | .
